The values below come from PubChem BioAssay (NCATS).

The structures appear in SMILES notation. Results filed as inconclusive are left out. Calls of active or inactive are those of the source. Unless noted, calls come from the whole dose curve; as a rule, active = well fitted curve in either direction with a large enough effect (not every such curve was filed as active); inconclusive = small, poorly fitted or top-dose-only effect, or another doubt; inactive = flat fitted curve, though single readings scatter. A value given as a limit tells only on which side of the number the result lay.

The target in assay [1] is Lysosomal acid glucosylceramidase (Homo sapiens) (UniProt P04062). In words: Glucocerebrosidase-p2 (AID 348; in the data active = potency below about 10 µM; note: potency is the fitted concentration of half-maximal effect). Conditions: purified GBA, blue fluorogenic substrate, 40 min. The gist of the method: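 Compounds titrated from 0.6 nM upwards against 0.2 nM enzyme in pH 5.9 citric acid/KH2PO4, taurocholate, tween-20; blue fluorogenic substrate 80 uM, 40 min room temperature, stopped and read Ex 365/Em 440 for AC50.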

Assay [2] is described as follows: AP1 Signaling Pathway (AID 357).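 Note: ME-180 reporter cells stimulated with EGF at its EC50 level; % is set by controls: 0 for no effect and ±100 for the full control effect.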 Particulars: ME-180 AP-1-bla reporter, EGF-induced, beta-lactamase ratio, 5 h; at 7.69 µM (top of the series) unless noted. The gist of the method: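 In this screen, ME-180 cells in Opti-MEM with 0.5% dialyzed FBS received EC50 EGF and compound titrations for 5 h. AP-1 reporter beta-lactamase was detected via CCF4 ratio, giving AC50 for positive and negative modulators.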

Assay [3] deals with Cytochrome P450 1A2 (Homo sapiens) (UniProt P05177). In words: p450-cyp1a2 (AID 410; calls by dose curve; note: potency is the fitted concentration of half-maximal effect;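 for activity change, negative = inhibition: -100% = full effect of reference inhibitor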). Conditions: recombinant CYP1A2, luciferin-ME demethylation, luminescence; series mostly up to 57 µM. The gist of the method: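 Human CYP1A2 (20nM) demethylated Luciferin-ME at its Km (100uM) in 100mM KPO4. After 10 min compound preincubation, NADPH regeneration ran the reaction 60 min at room temperature. Luciferin was read by luminescence, normalized to 57 uM furafylline.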

Assay [4] is described as follows: NFAT Signaling Pathway (AID 444).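 Note: carbachol stimulus at about its EC50 of 1 µM final; % is set by controls: 0 for no effect and ±100 for the full control effect.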 Particulars: Jurkat NFAT-bla M1, carbachol, beta-lactamase ratio, 5 h; at 7.69 µM (top of the series) unless noted. The gist of the method:
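Read-out: CCF4 FRET ratio (460 nm/530 nm) after 1 h RT dye loading, used for %activity and AC50 from titration series. Cells: Jurkat NFAT-β-lactamase/M1 line, treated with compound plus 1 uM carbachol for 5 h, 37 °C.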

Assay [5] has as its target Glucocorticoid receptor (Homo sapiens) (UniProt P04150). In words: GR-GFP Redistribution (AID 450;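 active = compounds whose dose series gives a full or clear partial fitted curve of increased nuclear translocation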; note: potency is the fitted concentration of half-maximal effect). Conditions: U2OS GR-GFP nuclear translocation, laser cytometry, 2 h.
The target is the same in assay [6]. Description: GR-EFC Redistribution (AID 451; calls by dose curve; note: potency is the fitted concentration of half-maximal effect). Particulars: CHO-K1 GR-EFC translocation, beta-gal luminescence, 2 h. The gist of the method:
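Translocation of GR-ED fusion to nuclear EA restores b-gal, read by luminescence after 1 h room-temperature detection. Engineered CHO-K1 biosensor cells, 1,000/well, exposed 2 h at 37 C to titrations up to 46 uM final.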

In assay [7] the target is Mitogen-activated protein kinase 10 (Mus musculus) (UniProt Q61831). Description: JNK3 AlphaScreen Assay (AID 530).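 Note: kinase came from lysate of stimulated human HepG2 cells; signal reports phosphorylation of biotinylated GST-cJun 1-79 at Ser73 with 10 µM ATP; % is set by controls: 0 for no effect and ±100 for the full control effect.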 Conditions: JNK3 lysate, c-Jun phosphorylation; series mostly up to 57.1 µM. The gist of the method:
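Room-temperature AlphaScreen kinase assay; pre-activated HepG2 lysate as JNK3 source, biotin-GST-cJun(1-79) substrate, 10 uM ATP, compound 15 min preincubation.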
In general terms: Alpha assays give light when donor and acceptor beads are brought close together.

Assay [8] has as its target 3',5'-cyclic-AMP phosphodiesterase 4B (Homo sapiens) (UniProt Q07343). In words: qHTS Assay for Inhibitors of PDE-IV (AID 607; active = well fitted activation curve with a large enough effect in the main read-out, with a control signal flat, not every such curve was filed as active; note: % of control where 0% means no effect). Particulars: HEK293 ACTOne CNG channel cells, membrane potential fluorescence; series mostly up to 22.9 µM. In outline:
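HEK293 ACTOne cells with CNG channel (1000/well), endogenous PDE4; membrane potential dye, compounds up to 22.9 uM final. Fluorescence Ex 535/Em 590; RO 20-1724 (100 uM final) as reference.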

Assay [9] deals with Cytochrome P450 3A4 (Homo sapiens) (UniProt P08684). Description: qHTS Assay for Activators of Cytochrome P450 3A4 (AID 885; active = well fitted curve in the direction sought with a large enough effect; an effect the other way counts as inactive or inconclusive; note: nearly all actives have a fitted effect of over 65% in size). Particulars: recombinant CYP3A4, Luciferin-PPXE luminescence, 60 min; series mostly up to 57.1 µM. The gist of the method: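 Human CYP3A4 (20 nM) with Luciferin-PPXE at 25 uM (its KM) in 200 mM KPO4; 10 min compound preincubation, then NADPH regeneration and 60 min reaction at RT. Luciferin read by luminescence; normalized to 57 uM ketoconazole full inhibition.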
Background: In qHTS, concentration-response curves come from the screen itself.

A short description of assay [10]: Confirmation and Secondary Assay for Modulators of Hemoglobin Beta Chain Splicing at IVS2 654 locus (AID 910; active = well fitted curve in the direction sought with a large enough effect; an effect the other way counts as inactive or inconclusive;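 note: HeLa cells stably carrying EGFP split by mutant beta-globin IVS2-654 intron; per-well total GFP intensity by laser scanning cytometry after 2-day treatment; % of control where 0% means no effect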). Particulars: HeLa EGFP-654 splicing reporter, GFP fluorescence, 48 h; series mostly up to 38.3 µM. In outline:
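Readout: per-well total peak green fluorescence (488 nm ex, 500–520 nm em) from objects 5–250 µm, reflecting correct splicing of an EGFP-654 reporter. Compounds were applied for 2 days at 37 °C to overnight-plated HeLa EGFP-654 cells; controls were DMSO and 500 nM IVS2-654 PNA.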

A short description of assay [11]: Confirmation and Secondary Assay for Modulators of Hemoglobin Beta Chain Splicing at IVS2 705 locus (AID 930; active = well fitted curve in the direction sought with a large enough effect; an effect the other way counts as inactive or inconclusive;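 note: HeLa cells stably expressing the EGFP-705 splicing reporter; GFP fluorescence per well restored by corrected splicing of the IVS2-705 intron in EGFP; % of control where 0% means no effect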). Conditions: HeLa EGFP-705 splicing reporter, GFP fluorescence, 48 h; series mostly up to 38.3 µM. In outline:
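Splice-correction reporter: EGFP cDNA split by beta-globin intron 2 bearing the 705 mutation, stably in HeLa. Compound incubation 2 days, 37C; fluorescent objects 5-250 µm summed per well.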

Assay [12] can be described thus: qHTS Assay for Lipid Storage Modulators (AID 1519; calls by dose curve). Particulars: Drosophila S3 cells, BODIPY lipid droplet/cell ratio, laser cytometry, cells loaded with oleic acid; for activity change, negative = inhibition: at 57.5 µM (top of the series). In outline: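 Cells seeded at 5,000 per well were treated with compounds over a concentration series and loaded with oleic acid (400 uM, as added). Lipid droplet fluorescence (488 nm excitation, 500-530 nm channel) was read by laser-scanning cytometry and normalized to 20 uM Triacsin C.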

Assay [13] is described as follows: Stat Signaling Pathway (AID 446).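 Note: ME-180 cervical cancer cells given 40 pM IL-6 alongside compound; SIE-controlled beta-lactamase reporter measured as 460/530 nm FRET emission ratio; % is set by controls: 0 for no effect and ±100 for the full control effect.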 Particulars: ME-180 SIE beta-lactamase reporter, IL-6 stimulated, 5 h; at 7.69 µM (top of the series) unless noted. In outline: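 ME-180 cells carrying a SIE-driven beta-lactamase reporter are stimulated with 40 pM IL-6 for 5 h at 37C in the presence of compound. The 460/530 nm FRET substrate ratio is read after 2.5 h at RT. Data are normalised to 300 pM IL-6 and to 125 nM JAK inhibitor controls.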

For assay [14], the target named is Cytochrome P450 2D6 (Homo sapiens) (UniProt P10635). In words: qHTS Assay for Inhibitors and Substrates of Cytochrome P450 2D6 (AID 891; active = well fitted curve in the direction sought with a large enough effect; an effect the other way counts as inactive or inconclusive; note: nearly all actives have a fitted effect of over 60% in size; note: potency is the fitted concentration of half-maximal effect). Conditions: recombinant CYP2D6, luciferin-ME EGE luminescence; series mostly up to 57.1 µM. In outline: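 Human CYP2D6 (5 nM) with 30 uM Luciferin-ME EGE (at Km) in 100 mM KPO4, compound preincubated 10 min, then NADPH regeneration system for 60 min at room temperature. Luciferin read by luminescence; normalized to 1.43 uM quinidine.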

The target of assay [15] is Ubiquitin carboxyl-terminal hydrolase 1 (Homo sapiens) (UniProt O94782). Description: Inhibitors of USP1/UAF1: Pilot qHTS (AID 504865; active = well fitted curve in the direction sought with a large enough effect; an effect the other way counts as inactive or inconclusive;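 note: rhodamine fluorescence freed from ubiquitin-rhodamine substrate followed over time; top concentration of the series differs between compounds; % is set by controls: 0 for no effect and ±100 for the full control effect; nearly all actives have a fitted effect of over 35% in size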). Conditions: purified USP1/UAF1, Ub-rhodamine cleavage fluorescence; series mostly up to 54.9 µM. The gist of the method: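 Enzyme-free wells gave the negative control, while test wells held 1nM USP1/UAF1 preincubated with compound for 15 min at room temperature. Ub-Rho at 150nM final started the reaction, and fluorescence at 480/540 nm was recorded kinetically.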

The target in assay [16] is Cytochrome P450 3A4 (Homo sapiens) (UniProt P08684). In words: qHTS Assay for Inhibitors and Substrates of Cytochrome P450 3A4 (AID 884; active = well fitted curve in the direction sought with a large enough effect; an effect the other way counts as inactive or inconclusive; note: potency is the fitted concentration of half-maximal effect; nearly all actives have a fitted effect of over 50% in size). Particulars: recombinant CYP3A4, Luciferin-PPXE luminescence; series mostly up to 57.1 µM. In outline:
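20 nM human CYP3A4 with 25 uM Luciferin-PPXE (at KM) in 200 mM KPO4, preincubated 10 min with compound; NADPH regeneration started a 60 min RT reaction. Luciferin detected by luminescence, normalized to 57 uM ketoconazole as full inhibition.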

Assay [17] addresses Cytochrome P450 2C19 (Homo sapiens) (UniProt P33261). Description: qHTS Assay for Inhibitors and Substrates of Cytochrome P450 2C19 (AID 899; active = well fitted curve in the direction sought with a large enough effect; an effect the other way counts as inactive or inconclusive; note: % is set by controls: 0 for no effect and ±100 for the full control effect; nearly all actives have a fitted effect of over 60% in size). Conditions: recombinant CYP2C19, luciferin-H EGE luminescence; series mostly up to 57.1 µM. In outline: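 Reactions contain 5nM enzyme, 10uM Luciferin-H EGE (KM) and 50mM KPO4; compound preincubates 10 min at 37C, NADPH regeneration starts turnover for 60 min. Luminescence after detection reagent gives activity.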

Setting [18] is: measured here: cell count channel max response.
[19] abbreviates: measured here: lipid channel max response.

Lysosomal acid glucosylceramidase (Homo sapiens), sequence (P04062 whole entry, looked up): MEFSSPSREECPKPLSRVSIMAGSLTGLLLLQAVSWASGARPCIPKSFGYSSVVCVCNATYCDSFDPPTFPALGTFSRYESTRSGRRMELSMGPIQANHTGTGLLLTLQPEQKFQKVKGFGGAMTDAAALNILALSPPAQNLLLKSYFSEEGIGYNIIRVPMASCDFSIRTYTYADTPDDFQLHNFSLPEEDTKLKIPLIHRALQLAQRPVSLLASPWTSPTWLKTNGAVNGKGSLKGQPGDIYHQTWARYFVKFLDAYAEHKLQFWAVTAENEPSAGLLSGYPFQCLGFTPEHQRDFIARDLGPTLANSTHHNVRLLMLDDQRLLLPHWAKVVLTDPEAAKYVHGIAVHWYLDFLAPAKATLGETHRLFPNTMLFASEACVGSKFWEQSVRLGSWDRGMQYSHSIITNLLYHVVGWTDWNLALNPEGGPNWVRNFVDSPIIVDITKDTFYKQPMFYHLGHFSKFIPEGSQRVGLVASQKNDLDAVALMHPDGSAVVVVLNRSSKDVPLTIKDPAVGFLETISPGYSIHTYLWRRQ
3',5'-cyclic-AMP phosphodiesterase 4B (Homo sapiens), sequence (Q07343 whole entry, looked up): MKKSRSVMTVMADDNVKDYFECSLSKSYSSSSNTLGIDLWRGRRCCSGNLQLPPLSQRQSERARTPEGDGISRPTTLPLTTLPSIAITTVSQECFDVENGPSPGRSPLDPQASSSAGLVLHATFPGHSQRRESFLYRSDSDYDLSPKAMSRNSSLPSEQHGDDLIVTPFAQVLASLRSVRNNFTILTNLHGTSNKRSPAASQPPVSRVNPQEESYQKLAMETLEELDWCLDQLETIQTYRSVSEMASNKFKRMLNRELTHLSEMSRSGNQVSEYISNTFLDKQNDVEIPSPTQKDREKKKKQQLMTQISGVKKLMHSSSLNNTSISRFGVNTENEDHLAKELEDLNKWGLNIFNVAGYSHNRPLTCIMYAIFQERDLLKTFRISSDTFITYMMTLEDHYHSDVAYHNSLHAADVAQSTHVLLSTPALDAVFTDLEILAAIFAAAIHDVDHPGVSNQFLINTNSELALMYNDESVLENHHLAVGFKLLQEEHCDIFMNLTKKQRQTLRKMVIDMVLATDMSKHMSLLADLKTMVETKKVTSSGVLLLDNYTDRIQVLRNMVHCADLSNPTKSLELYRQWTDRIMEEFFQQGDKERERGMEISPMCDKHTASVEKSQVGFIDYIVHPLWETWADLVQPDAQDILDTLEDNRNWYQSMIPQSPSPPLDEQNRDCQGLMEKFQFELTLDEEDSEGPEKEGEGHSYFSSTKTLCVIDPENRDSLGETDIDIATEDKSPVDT
Glucocorticoid receptor (Homo sapiens), sequence (P04150 whole entry, looked up): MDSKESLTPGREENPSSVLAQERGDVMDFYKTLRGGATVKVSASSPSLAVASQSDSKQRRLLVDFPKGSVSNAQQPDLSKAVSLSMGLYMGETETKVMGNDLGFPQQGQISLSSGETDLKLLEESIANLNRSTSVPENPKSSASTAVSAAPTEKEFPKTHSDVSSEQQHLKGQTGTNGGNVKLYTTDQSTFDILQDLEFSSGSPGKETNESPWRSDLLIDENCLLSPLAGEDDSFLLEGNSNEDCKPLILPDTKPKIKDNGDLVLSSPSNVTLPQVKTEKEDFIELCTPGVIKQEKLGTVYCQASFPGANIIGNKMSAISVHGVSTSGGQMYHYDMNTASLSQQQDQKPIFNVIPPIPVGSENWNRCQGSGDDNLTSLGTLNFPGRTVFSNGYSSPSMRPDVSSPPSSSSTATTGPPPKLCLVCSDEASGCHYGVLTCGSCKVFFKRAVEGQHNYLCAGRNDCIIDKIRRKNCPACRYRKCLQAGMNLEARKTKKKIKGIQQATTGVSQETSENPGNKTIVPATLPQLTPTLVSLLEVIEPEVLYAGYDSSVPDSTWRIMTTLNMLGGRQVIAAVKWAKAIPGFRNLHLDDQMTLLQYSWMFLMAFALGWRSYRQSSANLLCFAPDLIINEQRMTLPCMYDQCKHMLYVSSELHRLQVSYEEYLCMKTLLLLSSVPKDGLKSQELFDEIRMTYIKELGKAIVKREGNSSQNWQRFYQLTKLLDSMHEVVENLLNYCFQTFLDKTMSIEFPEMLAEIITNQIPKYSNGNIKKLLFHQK
Cytochrome P450 1A2 (Homo sapiens), sequence (P05177 whole entry, looked up): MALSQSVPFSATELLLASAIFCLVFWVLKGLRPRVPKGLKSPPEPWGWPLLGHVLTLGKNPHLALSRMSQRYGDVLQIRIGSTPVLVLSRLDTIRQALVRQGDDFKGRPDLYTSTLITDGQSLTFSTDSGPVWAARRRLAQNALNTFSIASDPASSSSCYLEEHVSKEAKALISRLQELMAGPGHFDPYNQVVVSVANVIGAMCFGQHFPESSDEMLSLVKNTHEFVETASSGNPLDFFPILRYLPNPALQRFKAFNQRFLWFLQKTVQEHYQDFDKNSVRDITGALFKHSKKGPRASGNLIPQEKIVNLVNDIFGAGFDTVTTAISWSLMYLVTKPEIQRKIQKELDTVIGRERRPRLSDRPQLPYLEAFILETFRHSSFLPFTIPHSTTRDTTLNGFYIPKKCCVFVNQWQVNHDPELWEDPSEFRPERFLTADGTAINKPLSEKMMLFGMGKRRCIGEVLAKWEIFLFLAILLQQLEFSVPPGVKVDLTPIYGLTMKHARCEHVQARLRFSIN
Cytochrome P450 3A4 (Homo sapiens), sequence (P08684 whole entry, looked up): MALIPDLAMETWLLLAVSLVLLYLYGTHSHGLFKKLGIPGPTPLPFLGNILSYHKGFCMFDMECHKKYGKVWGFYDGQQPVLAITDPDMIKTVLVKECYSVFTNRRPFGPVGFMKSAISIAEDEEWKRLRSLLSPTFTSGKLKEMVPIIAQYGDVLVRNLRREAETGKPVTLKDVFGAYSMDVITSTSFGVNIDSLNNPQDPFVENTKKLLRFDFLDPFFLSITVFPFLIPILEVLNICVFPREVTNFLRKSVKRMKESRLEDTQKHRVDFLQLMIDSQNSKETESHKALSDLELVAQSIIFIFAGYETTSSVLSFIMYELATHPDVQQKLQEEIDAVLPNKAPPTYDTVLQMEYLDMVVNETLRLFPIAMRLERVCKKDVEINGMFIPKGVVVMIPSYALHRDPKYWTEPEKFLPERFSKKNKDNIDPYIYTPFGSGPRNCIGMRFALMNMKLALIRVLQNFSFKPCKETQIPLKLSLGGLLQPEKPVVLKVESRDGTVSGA
Cytochrome P450 2D6 (Homo sapiens), sequence (P10635 whole entry, looked up): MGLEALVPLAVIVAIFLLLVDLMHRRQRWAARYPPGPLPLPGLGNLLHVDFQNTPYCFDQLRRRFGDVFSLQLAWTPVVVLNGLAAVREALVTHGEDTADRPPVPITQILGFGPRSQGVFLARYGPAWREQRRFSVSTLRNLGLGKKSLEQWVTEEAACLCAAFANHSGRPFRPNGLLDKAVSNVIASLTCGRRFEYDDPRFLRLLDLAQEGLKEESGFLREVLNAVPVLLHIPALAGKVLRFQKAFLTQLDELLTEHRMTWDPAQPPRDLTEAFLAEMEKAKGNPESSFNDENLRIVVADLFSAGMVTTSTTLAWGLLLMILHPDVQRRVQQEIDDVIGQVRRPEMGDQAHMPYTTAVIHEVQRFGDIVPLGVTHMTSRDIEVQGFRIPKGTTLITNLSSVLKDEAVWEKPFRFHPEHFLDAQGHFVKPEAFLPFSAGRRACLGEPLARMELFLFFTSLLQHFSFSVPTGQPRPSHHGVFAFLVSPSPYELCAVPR
Cytochrome P450 2C19 (Homo sapiens), sequence (P33261 whole entry, looked up): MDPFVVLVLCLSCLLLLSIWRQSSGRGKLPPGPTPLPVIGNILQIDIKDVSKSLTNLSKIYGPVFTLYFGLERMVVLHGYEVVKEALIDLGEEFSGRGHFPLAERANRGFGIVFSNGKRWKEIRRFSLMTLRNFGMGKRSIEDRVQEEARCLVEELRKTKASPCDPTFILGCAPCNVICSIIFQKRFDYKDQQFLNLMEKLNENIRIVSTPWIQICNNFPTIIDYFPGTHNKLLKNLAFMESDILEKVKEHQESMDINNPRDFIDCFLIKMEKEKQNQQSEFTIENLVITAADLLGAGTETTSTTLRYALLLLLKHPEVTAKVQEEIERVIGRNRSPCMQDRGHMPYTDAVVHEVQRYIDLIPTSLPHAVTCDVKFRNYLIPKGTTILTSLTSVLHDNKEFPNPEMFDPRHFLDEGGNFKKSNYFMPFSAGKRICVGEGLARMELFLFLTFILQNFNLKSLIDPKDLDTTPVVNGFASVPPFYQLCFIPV
Ubiquitin carboxyl-terminal hydrolase 1 (Homo sapiens), sequence (O94782 whole entry, looked up): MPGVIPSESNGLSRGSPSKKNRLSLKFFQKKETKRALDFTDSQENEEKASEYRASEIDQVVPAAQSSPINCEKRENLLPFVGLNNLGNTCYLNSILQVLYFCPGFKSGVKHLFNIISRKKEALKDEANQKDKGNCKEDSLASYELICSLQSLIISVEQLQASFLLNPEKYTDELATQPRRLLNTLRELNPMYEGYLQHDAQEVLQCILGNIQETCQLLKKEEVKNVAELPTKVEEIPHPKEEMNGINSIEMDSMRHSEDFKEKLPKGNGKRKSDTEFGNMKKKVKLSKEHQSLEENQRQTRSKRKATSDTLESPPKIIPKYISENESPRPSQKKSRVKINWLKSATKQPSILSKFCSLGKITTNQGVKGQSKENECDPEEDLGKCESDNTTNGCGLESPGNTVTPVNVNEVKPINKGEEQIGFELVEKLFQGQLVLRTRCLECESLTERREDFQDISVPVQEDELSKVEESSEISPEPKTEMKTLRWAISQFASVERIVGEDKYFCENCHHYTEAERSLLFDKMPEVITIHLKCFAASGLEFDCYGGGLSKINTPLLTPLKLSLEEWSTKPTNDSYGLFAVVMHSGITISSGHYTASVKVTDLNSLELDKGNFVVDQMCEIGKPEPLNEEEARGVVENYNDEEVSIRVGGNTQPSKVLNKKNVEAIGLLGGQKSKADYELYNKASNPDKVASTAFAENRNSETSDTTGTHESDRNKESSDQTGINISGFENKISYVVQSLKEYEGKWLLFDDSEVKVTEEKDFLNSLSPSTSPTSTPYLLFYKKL

For `Cc1cnc(CNc2ccnc(-c3ccc(N(C)C)cc3)n2)cn1`, the Potency in assay [1] is > 11.4 µM (inactive); in assay [3], 2.51 µM (active); in assay [5], > 46 µM (inactive); in [6], > 46 µM (inactive). Also, the activity change, negative = inhibition in assay [2] is 8.41% (inactive); in [4], -1.95% (inactive); in assay [12], 8.28% (inactive). For the same molecule, the Potency result in assay [7], in assay [8], in assay [9] and in assay [10] was “inactive” throughout. Further, the molecule was called inactive in assay [11]. The max response in assay [12] (setting [18]) was -9.25%; in assay [12] (setting [19]) it was 1.54%.
As for `CN(C)Cc1ccccc1-c1ccc2ncnc(N(C)Cc3ccco3)c2c1`, the Potency was > 11.4 µM (inactive) in assay [1]; 2 µM (active) in assay [3]; > 46 µM (inactive) in [5]; > 46 µM (inactive) in assay [6]; 2 µM (active) in assay [14]. Besides, the activity change, negative = inhibition is 3.42% (inactive) in [2] and 3.94% (inactive) in assay [12]. For the same molecule, the activity, negative = inhibition in [13] was -16.1% (inactive). The Potency result in [7], in assay [9], in assay [10] and in assay [15] was “inactive” throughout. For the same molecule, in [11], the result was inactive. Also, the max response in assay [12] (setting [18]) turned out to be 7.91%; in assay [12] (setting [19]) it was 12.6%.
For the molecule `COc1ccc(C(=O)N2CCC3(CCCN(C(=O)Nc4cccc(C#N)c4)C3)CC2)cc1`, the Potency in assay [1] was > 11.4 µM (inactive); in [3], 15.8 µM (active); in assay [6], > 46 µM (inactive); in assay [16] it was 6.31 µM (active). Moreover, the activity change, negative = inhibition is -23.2% (inactive) in [2], -8.43% (inactive) in [4] and 3.86% (inactive) in assay [12]. Further, in [13], the activity, negative = inhibition is 8.74% (inactive). Moreover, the Potency entry in [7] and in assay [9] was “inactive” in each case. Besides, the values for the max response in assay [12] (setting [18]) and in assay [12] (setting [19]) were 0.951% and 7.45%, respectively.
Turning to `FC(F)(F)c1cc(CN2CC[C@@]3(CCCNC3)C2)cc(C(F)(F)F)c1`, the Potency in assay [1] is > 11.4 µM (inactive); in [6], > 46 µM (inactive). In addition, the activity change, negative = inhibition is 7.88% (inactive) in [2] and 1.16% (inactive) in [12]. Further, the Potency result in assay [3], in assay [7], in assay [8], in assay [9], in [14] and in [17] was “inactive” throughout. In addition, the activity, negative = inhibition in assay [13] is 4.03% (inactive). The max response was 8.55% in assay [12] (setting [18]) and 10.6% in [12] (setting [19]).
For `CN1CCN(c2ncc3ncc(=O)n(Cc4cccs4)c3n2)CC1`, the Potency in [1] is > 11.4 µM (inactive); in [3], 3.98 µM (active); in assay [5], > 9.22 µM (inactive); in assay [6], > 46 µM (inactive). Besides, the results for the activity change, negative = inhibition in assay [2] and in [12] were -18.1% (inactive) and 4.27% (inactive), respectively. For the same molecule, the activity, negative = inhibition in assay [13] was -10.9% (inactive). Besides, the Potency entry in assay [7], in assay [8] and in assay [9] was “inactive” throughout. Also, the max response in [12] (setting [18]) came out at 26.8%; in [12] (setting [19]), 33.1%.
